Test results published in PubChem BioAssay AID933 (National Center for Advancing Translational Sciences (NCATS), 2007).
Inconclusive results are not listed. Activity calls are given as the source filed them. Calls come from the whole dose curve; as a rule, active = well fitted activation curve with a large enough effect in the signal ratio, with a control signal flat; inconclusive = small, poorly fitted or top-dose-only effect, or a change in a side signal; inactive = flat fitted curve, though single readings scatter; the % refers to the signal ratio.

Each molecule was assayed against Thyrotropin receptor (Homo sapiens) (UniProt P16473) (assay: Secondary Concentration-Response Assay for Agonists of the Thyroid Stimulating Hormone Receptor: HTRF Activity Detection). Details: HEK293-TSHR cells, cAMP HTRF ratio, 30 min; series mostly up to 91.7 µM; activation: at the top concentration.
Outline: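 cAMP accumulation was detected by antibody-based HTRF, excitation 330 nm, emissions 615 and 660 nm. Compounds acted for 30 min at room temperature on stably TSHR-transfected HEK 293 cells, with phosphodiesterase inhibitor RO 20-1724 (100 uM) in the medium.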
Potency is the fitted concentration of half-maximal effect.
Throughout, for activation: % of control where 0% means no effect.

Chain of Thyrotropin receptor (Homo sapiens) (P16473 whole entry, looked up): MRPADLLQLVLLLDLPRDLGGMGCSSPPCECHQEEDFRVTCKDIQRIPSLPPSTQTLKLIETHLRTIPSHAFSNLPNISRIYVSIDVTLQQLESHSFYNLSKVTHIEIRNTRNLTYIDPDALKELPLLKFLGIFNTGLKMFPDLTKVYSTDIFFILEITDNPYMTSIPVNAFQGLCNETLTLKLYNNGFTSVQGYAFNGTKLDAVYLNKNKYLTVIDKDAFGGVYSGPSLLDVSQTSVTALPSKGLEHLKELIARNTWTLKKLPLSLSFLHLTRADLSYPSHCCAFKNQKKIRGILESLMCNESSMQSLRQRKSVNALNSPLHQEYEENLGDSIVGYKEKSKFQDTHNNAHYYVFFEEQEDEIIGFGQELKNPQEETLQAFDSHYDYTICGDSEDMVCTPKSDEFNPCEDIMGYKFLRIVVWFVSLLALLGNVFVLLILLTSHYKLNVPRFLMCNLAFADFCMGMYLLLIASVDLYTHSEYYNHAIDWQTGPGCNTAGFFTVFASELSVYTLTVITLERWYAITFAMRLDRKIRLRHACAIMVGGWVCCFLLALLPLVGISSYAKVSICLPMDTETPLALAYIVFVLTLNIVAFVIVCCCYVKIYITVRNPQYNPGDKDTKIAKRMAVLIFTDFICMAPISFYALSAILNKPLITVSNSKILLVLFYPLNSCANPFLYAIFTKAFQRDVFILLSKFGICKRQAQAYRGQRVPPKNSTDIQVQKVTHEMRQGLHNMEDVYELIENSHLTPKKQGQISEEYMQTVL

| Structure (SMILES) | activation | Potency |
| --- | --- | --- |
| COC(=O)C1=C(C)OC(N)=C(C#N)C1C1CCCCC1 (stereo not given) | -0.764% [at 0.00035 µM] (inactive) | – |
| Oc1ccccc1Cn1c(-c2ccccc2O)nc2ccccc21 | -0.344% [at 0.00035 µM] (inactive) | – |
| COc1ccc(C2Nc3ccccc3C(=O)N2c2ccc(C)cc2)cc1Cn1nc(C)c([N+](=O)[O-])c1C (stereo not given) | 1.41% (inactive) | – |
| O=C1c2ccccc2NC(c2ccc(F)cc2)N1Cc1ccco1 (stereo not given) | 1.15% (inactive) | – |
| COc1ccc(C2Nc3ccccc3C(=O)N2Cc2ccccc2)cc1CSc1ccccn1 (stereo not given) | 0.775% (inactive) | – |
| COc1ccc(C2Nc3ccccc3C(=O)N2Cc2ccccc2OC)cc1COc1ccc(NC(C)=O)cc1 (stereo not given) | 17.2% (inactive) | – |
| COc1ccc(C2Nc3ccccc3C(=O)N2CCCN(C)C)cc1COc1ccc(NC(C)=O)cc1 (stereo not given) | 2.95% (inactive) | – |
| COc1cc(OC)cc(C(=O)N(Cc2ccco2)Cc2cccs2)c1 | -0.173% (inactive) | – |
| CCCN1C(=O)c2ccccc2NC1c1ccc(OC)c(CSc2ccccn2)c1 (stereo not given) | 3.44% (inactive) | – |
| O=C(Nc1ccccn1)NC12CC3CC(CC(C3)C1)C2 | 0.487% [at 0.00035 µM] (inactive) | – |
| COc1ccc(C2Nc3ccccc3C(=O)N2Cc2ccco2)cc1COc1ccccc1 (stereo not given) | 2.37% (inactive) | – |
| NC(=O)c1nsc(C(=O)N(CC(=O)NC2CCCC2)Cc2ccc3c(c2)OCO3)c1N | 0.815% (inactive) | – |
| O=C1c2ccccc2NC(c2cccc(O)c2)N1Cc1ccco1 (stereo not given) | 1.32% (inactive) | – |
| COc1ccc(CN(Cc2ccccc2)C(C)=O)cc1COc1ccc(NC(C)=O)cc1 | 5.35% (inactive) | – |
| O=C(c1ccco1)N(Cc1cccs1)c1ccc(O)cc1 | 1.56% (inactive) | – |
| O=C1C2C3CCCC3=C3CCCC3C2C(=O)N1c1ccccc1Cl (stereo not given) | 0.928% (inactive) | – |
| COc1ccc(C2Nc3ccccc3C(=O)N2Cc2ccc(C(F)(F)F)cc2)cc1COc1ccc(NC(C)=O)cc1 (stereo not given) | 21.4% (inactive) | – |
| COc1ccc(C2Nc3ccccc3C(=O)N2Cc2cccc(C(F)(F)F)c2)cc1COc1ccc(NC(C)=O)cc1 (stereo not given) | – | 4.47 µM (active) |

| Structure (SMILES) | activation | Potency |
| --- | --- | --- |
| CCCC(=O)C1=C(SCC)CC(C)(C)C(C(=O)OC)C1=O (stereo not given) | 0.0277% [at 0.00035 µM] (inactive) | – |
| COc1ccc(C(=O)N(Cc2ccccc2)Cc2ccco2)c(O)c1 | – | 15.8 µM (active) |
| O=C(COC(=O)C1c2ccccc2Oc2ccccc21)Nc1ccc2c(c1)OCO2 | 0.151% [at 0.00035 µM] (inactive) | – |
| CCOC(=O)c1ccccc1OCc1cc(C2Nc3ccccc3C(=O)N2c2cccc3ccccc23)ccc1OC (stereo not given) | 0.946% (inactive) | – |
| COc1ccc(C2Nc3ccccc3C(=O)N2Cc2cccnc2)cc1COc1ccc(NC(C)=O)cc1 (stereo not given) | – | 35.5 µM (active) |
| COc1ccc(C2Nc3ccccc3C(=O)N2Cc2ccccc2)cc1COc1ccc(F)cc1 (stereo not given) | 16.4% (inactive) | – |
| COc1ccc(-c2nc3ccc(Cl)cc3c(=O)n2Cc2ccccc2)cc1COc1ccc(NC(C)=O)cc1 | 20.5% (inactive) | – |
| COc1ccc2c(c1OC)C(=O)N1c3ccccc3C(=O)N(Cc3ccco3)C21 (stereo not given) | 18.7% (inactive) | – |
| O=C(CSc1nnc(-c2ccccc2)n1Cc1ccco1)Nc1ccc2c(c1)OCCO2 | -0.544% [at 0.00035 µM] (inactive) | – |
| COc1ccc(C2Nc3ccccc3C(=O)N2Cc2ccccc2)cc1COc1ccc([N+](=O)[O-])c(C)c1 (stereo not given) | 1.38% (inactive) | – |
| NC(=O)c1nsc(C(=O)N(CC(=O)NCc2ccc3c(c2)OCO3)C2CCCC2)c1N | – | inactive |
| COc1ccc(/C=N/O)cc1COc1ccc(NC(C)=O)cc1 | 0.871% (inactive) | – |
| O=C(CN1C(=O)NC2(CCCCC2)C1=O)NCCC1=CCCCC1 | 1.34% [at 0.00035 µM] (inactive) | – |
| CCOc1ccc(N(CC(=O)NCc2cccs2)S(=O)(=O)c2c(C)noc2C)cc1 | -0.0859% [at 0.00035 µM] (inactive) | – |
| Cc1ccccc1NC(=O)CSc1nnc(-c2ccoc2C)n1CCc1ccccc1 | -0.0378% [at 0.00035 µM] (inactive) | – |
| COc1ccc(C2Nc3ccccc3C(=O)N2Cc2ccco2)cc1COc1ccc(NC(C)=O)cc1 (stereo not given) | – | 15.8 µM (active) |
| COc1ccc(-c2ccc(-c3noc(C)n3)c(OC)n2)cc1 | -0.214% [at 0.00035 µM] (inactive) | – |
